Measurements taken from PubChem BioAssay (NCI).
This is part of a sample that, as a whole, favours compounds with a hit. Of some 79,000 tested, about 15% had one in any assay. Unmarked numbers belong to inactive results. Activity calls are given as the source filed them. Cut-off read from the data, not from the text of the source: active = growth inhibition above about 70%; inactive = the rest.

Assays:
[1] = NCI Yeast Anticancer Drug Screen. Data for the rad50 strain (AID 155);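 note: 0% = growth of vehicle-only cultures of the same strain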; conditions: S. cerevisiae rad50 strain growth inhibition, active compounds read high
Outline: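 Cells are treated with compound, grown, and their growth is then scored against vehicle-only cultures of the same repair-deficient yeast strain.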

[2] = NCI Yeast Anticancer Drug Screen. Data for the mec2-1 strain (AID 157); conditions: S. cerevisiae mec2-1 strain, active compounds read high
Outline: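 Each compound was tested on mec2-1 yeast, a strain altered in DNA damage repair or cell cycle control. Growth inhibition is reported relative to vehicle.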

[3] = NCI Yeast Anticancer Drug Screen. Data for the sgs1 mgt1 strain (AID 161);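 note: 0% = growth of cultures given vehicle only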; conditions: S. cerevisiae sgs1 mgt1 strain, active compounds read high
Outline: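 Read-out: growth inhibition vs vehicle controls. Cells: mutant yeast strain deficient in DNA damage repair.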

[4] = NCI Yeast Anticancer Drug Screen. Data for the cln2 rad14 strain (AID 165);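 note: 0% = growth equal to vehicle treated cultures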; conditions: S. cerevisiae cln2 rad14 strain, active compounds read high
Outline: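 Test compounds were added to cln2 rad14 yeast cultures; inhibition of growth was then determined by comparison with vehicle treatment.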

[5] = NCI Yeast Anticancer Drug Screen. Data for the bub3 strain (AID 167); conditions: S. cerevisiae bub3 mutant strain, active compounds read high
Outline: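 Part of a panel of yeast mutants defective in DNA damage repair or cell cycle regulation. Each strain is grown with compound, and inhibition is calculated relative to solvent-treated cultures.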

[6] = NCI Yeast Anticancer Drug Screen. Data for the mlh1 rad18 strain (AID 175); conditions: S. cerevisiae mlh1 rad18 strain growth inhibition, active compounds read high
Outline: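 Inhibition values reflect reduced growth of mutant yeast versus vehicle-treated controls following compound exposure; the mutations affect DNA damage repair.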

[7] = at 5.0 µM (retest, dose inferred, filed as 0.5)
[8] = at 50.0 µM (retest, dose inferred, filed as 5.0)

| Compound | growth inhibition [1, 7] [%] | growth inhibition [1, 8] | growth inhibition ([1]; at 50.0 µM) | growth inhibition [2, 7] [%] | growth inhibition [2, 8] | growth inhibition ([2]; at 50.0 µM) | growth inhibition [3, 7] [%] | growth inhibition [3, 8] | growth inhibition ([3]; at 50.0 µM) | growth inhibition [4, 7] [%] | growth inhibition [4, 8] | growth inhibition ([4]; at 50.0 µM) | growth inhibition [5, 7] [%] | growth inhibition [5, 8] | growth inhibition ([5]; at 50.0 µM) | growth inhibition [6, 7] [%] | growth inhibition [6, 8] | growth inhibition ([6]; at 50.0 µM) |
| --- | --- | --- | --- | --- | --- | --- | --- | --- | --- | --- | --- | --- | --- | --- | --- | --- | --- | --- |
| OC(CCl)c1ccc2ccc3c(c2c1)Nc1ccccc1S3 (configuration not stated) | 0 | 80% (active) | 80.4% (active) | -1 | 88% (active) | 97.2% (active) | 2 | 83% (active) | 97.2% (active) | -1 | 75% (active) | 78.8% (active) | 4 | 87% (active) | 87.9% (active) | -1 | 86% (active) | 96.5% (active) |
| CCN(CC)P(=S)(c1ccccc1CCP(=S)(c1ccccc1)c1ccccc1)N(CC)CC | -6 | 34% | 91.2% (active) | -3 | 21% | 98.6% (active) | -6 | 62% | 97.6% (active) | -1 | 11% | 96.8% (active) | -2 | 41% | 59.6% | -4 | 32% | 97.1% (active) |
| COC12C(COC(N)=O)C3=C(C(=O)C(C)=C(N)C3=O)N1CC1C2N1C(=O)c1ccc(Cl)c(Cl)c1 (configuration not stated) | 32 | 93% (active) | 82.2% (active) | 29 | 96% (active) | 85.3% (active) | 12 | 95% (active) | 89.2% (active) | 11 | 94% (active) | 80.5% (active) | 22 | 95% (active) | 83.8% (active) | 37 | 95% (active) | 88% (active) |
| OC(C1CCCCN1)C1CC(c2ccccc2)Nc2c(Cl)cc(Cl)cc21 (configuration not stated) | 9 | 99% (active) | 99.4% (active) | -2 | 99% (active) | 99.5% (active) | -1 | 99% (active) | 99.4% (active) | -4 | 99% (active) | 99% (active) | 1 | 99% (active) | 49.5% | 6 | 99% (active) | 99.4% (active) |
| N#CSCCl | 0 | 42% | 91.7% (active) | 5 | 75% (active) | 92% (active) | -2 | 20% | 93.8% (active) | 1 | 61% | 91% (active) | -4 | 93% (active) | 92.3% (active) | 3 | 87% (active) | 92% (active) |
| O=C(O)COc1c(Cl)c(Cl)c(Cl)c(Cl)c1Cl.[Cu+2] | 28 | 98% (active) | 88% (active) | 20 | 99% (active) | 93.7% (active) | 42 | 99% (active) | 92.7% (active) | 7 | 99% (active) | 86% (active) | 9 | 99% (active) | 89.2% (active) | 22 | 99% (active) | 86.3% (active) |
| C=C(C)CCC(=C)C | 22 | 91% (active) | 48.7% | 3 | 47% | 14.1% | 11 | 63% | 42.4% | -4 | 26% | 29.8% | -2 | 2% | -35.2% | 16 | 64% | 42% |
| COC1=Nc2ccccc2/C=C\c2ccccc21 | -136 | -77% | 78.5% (active) | -50 | -57% | 82.2% (active) | -67 | -53% | 67.7% | -49 | -60% | 25.2% | -62 | -85% | 43.7% | -124 | -118% | 69.5% |
| CN(C)c1nc(=NCc2ccco2)ss1 | 12 | 51% | 1.8% | 17 | 53% | 2.3% | 25 | 80% (active) | 17.9% | 13 | 32% | 5.2% | 32 | 76% (active) | -53% | 29 | 74% (active) | 9.8% |
| COc1cc2c(cc1OC)[C@H]1C(=O)c3cc4c(cc3[C@H]1N(C)C2=O)OCO4 | -1 | 0% | 10.3% | 1 | -2% | 11.9% | -8 | -4% | -2.35% | -6 | -1% | 50.4% | -7 | 1% | 27.7% | 0 | -32% | 39.8% |
| NCC(O)CSc1ccc(Cl)c(Cl)c1 (configuration not stated) | 2 | 11% | 8.95% | -2 | -4% | 14.2% | 1 | 16% | 18.8% | 5 | 9% | 74.8% (active) | 3 | 3% | 17.2% | 4 | 7% | 11.4% |
| COc1ccccc1NC(=O)C1=C(C)NC(C)=C(C(=O)Nc2ccccc2OC)C1c1ccc(OC)c(OC)c1 | 9 | 50% | 55.9% | -3 | 43% | 26.6% | 9 | 48% | 49.9% | -4 | 31% | -38.9% | -1 | 51% | -3.55% | 2 | 38% | 23.9% |
| O=S(=O)(c1ccc2c(c1)CCCN2)N1CCC[C@H]2CCCC[C@@H]21 | 7 | 94% (active) | 95.3% (active) | -2 | 96% (active) | 96.8% (active) | 0 | 95% (active) | 97.1% (active) | 32 | 94% (active) | 95.5% (active) | 14 | 96% (active) | 98.2% (active) | 11 | 93% (active) | 95% (active) |
| CC(=O)Oc1c(C)cc([N+](=O)[O-])cc1[N+](=O)[O-] | -11 | 99% (active) | 99.7% (active) | 1 | 99% (active) | 99.8% (active) | 11 | 99% (active) | 99.8% (active) | 16 | 99% (active) | 98.9% (active) | 9 | 99% (active) | 99% (active) | 16 | 99% (active) | 99.7% (active) |
| NC(=S)C(=S)N=Cc1c(N)[nH]n(-c2ccccc2)c1=O | -13 | -1% | 57.8% | -10 | 15% | 48.8% | 9 | 3% | 53.8% | 32 | 26% | 61.6% | 19 | 37% | -10.6% | -4 | 15% | 44.6% |
| COC(=O)CCCCCOS(=O)(=O)c1ccc(C)cc1 | 1 | -5% | 26.9% | -3 | -5% | 16.2% | -4 | -3% | 21.9% | -3 | -14% | 84.2% (active) | -1 | -5% | 1.05% | -5 | -8% | 0.7% |
| CCOC(=O)C(Cl)C(Cl)C(=O)OCC (configuration not stated) | 12 | 98% (active) | 98.8% (active) | 6 | 98% (active) | 99% (active) | 2 | 99% (active) | 99.5% (active) | 6 | 98% (active) | 98.4% (active) | 22 | 98% (active) | 99% (active) | 12 | 99% (active) | 99% (active) |
| CCCCC1C(=O)N2c3ccccc3-c3ccccc3N2C1=O | -5 | 30% | 65.5% | 4 | 33% | 6.8% | -3 | 23% | 43.2% | -4 | 8% | 14.8% | 6 | 10% | 17.4% | 0 | 34% | 35% |
| CC(=O)Nc1ccc(-c2ccccc2)cc1[N+](=O)[O-] | -3 | 4% | 14.9% | -4 | 0% | 16.6% | -2 | 0% | -24.1% | 0 | -7% | -113% | 1 | 5% | 44.4% | -2 | 2% | 41.7% |
